According to the supplement of paper PMC4188521:

compound: CCc1cnn2c(NCc3ccc[n+]([O-])c3)cc(N3CCCC[C@H]3CCO)nc12 [dinaciclib]; assay: cell viability remaining relative to DMSO control; higher = less cytotoxic (more viable cells); conditions: 100 nM; 24 h
Method in brief: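 Remaining viability, expressed as a percentage of the DMSO control, compares luminescence in treated wells with that in DMSO-treated control wells. Solid tumour cell lines from commercial banks received 100 nM of the test compound for 24 hr, with final DMSO kept at ≤0.2%. Viability was read as ATP luminescence using CellTiter-Glo, and values are means from 2–6 plates run in triplicate wells.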

Target	cell viability remaining
H1838	90.6%
HUTU80	27.1%
HS940T	78.6%
OV7	73.4%
HPAFII	58.1%
H2228	36.4%
HCT8	51.3%
SKUT1	74.7%
SKMEL5	76.8%
769P	57.5%
CORL23	62.8%
SW1116	86.8%
SCC4	66.5%
CAKI1	63.5%
G401	10.4%
MALME3M	54.4%
DETROIT562	34.6%

Target	cell viability remaining
RKN	55.6%
H4	34.1%
DKMG	44%
PC3	66.2%
A498	68.3%
T98G	53.4%
HS839T	97.6%
OVCAR4	49.6%
H2030	91.9%
MIAPACA2	41.2%
SKCO1	89.8%
H441	73.4%
MCAS	82.8%
786O	44.3%
H1975	69.4%
OVSAHO	61.8%
NCI-H322	69.1%
